Results on 18 compounds are retold here after the supplement of paper PMC9446081.

The structures appear in SMILES notation. Out of some 39,000 compounds screened, about 220 (0.56%) showed activity. Only a selection was taken, and actives are over-represented in it overall. A number with no mark means an inactive call.
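Also: Wild-type cells incubated without shaking, value is the mean of two biological replicates.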

In the assay the test system is Escherichia coli K-12 BW25113. Put plainly: relative growth (OD600 normalised to plate interquartile mean) (fraction); higher = less growth inhibition, active = 0.2 or less. Conditions: 50 µM; LB; incubation time: overnight (16-24 h).
In the case of `CCC(CC)c1ccc(O)cc1`, the relative growth is 0.994.

Turning to `Cc1noc(C)c1NC(=O)Nc1ccc2c(c1)C(=O)N([C@@H](C)CO)C[C@@H](C)[C@@H](CN(C)S(=O)(=O)c1ccccc1)OCCCC[C@H](C)O2`, the relative growth was 0.998.

Regarding `CCCCCCCCCCCCC[N+](C)(C)Cc1ccccc1.O.[Cl-]`, the relative growth was 0.0544 (active). The value for `CN(C)C(=O)[C@H]1C[C@@H]2CCN(S(C)(=O)=O)C[C@H]2O1` was 0.988. Next, `CC(C)NC(=O)Nc1ccc2c(c1)C(=O)N([C@H](C)CO)C[C@@H](C)[C@H](CN(C)Cc1ccc(C(F)(F)F)cc1)OCCCC[C@@H](C)O2`: 1.02. With `Cc1noc(C)c1NC(=O)Nc1cccc2c1O[C@H](CN(C)Cc1ccc(Oc3ccccc3)cc1)[C@H](C)CN([C@H](C)CO)C2=O`, the relative growth was 0.982.

Turning to `C[C@@H]1CN([C@@H](C)CO)C(=O)c2cc(NS(=O)(=O)c3cn(C)cn3)ccc2O[C@@H]1CN(C)Cc1ccncc1`, the relative growth is 0.994. Next, `COc1ccc(S(=O)(=O)N(C)C[C@H]2Oc3c(NC(=O)C4CC4)cccc3C(=O)N([C@H](C)CO)C[C@@H]2C)cc1`: 0.992; `C[C@H](CO)N1C[C@H](C)[C@@H](CN(C)Cc2ccccc2)OCCCC[C@H](C)Oc2ccc(NC(=O)CCC(F)(F)F)cc2C1=O`: 0.999.

For the compound `CNC1CCC(c2ccc(Cl)c(Cl)c2)c2ccccc21.Cl` (stereo not drawn), the relative growth was 0.261. Consider `O=C(NCc1ccccc1)[C@@H]1c2ccccc2C(=O)N(Cc2ccccc2C(F)(F)F)[C@H]1c1ccc(CO)cc1`, for which the relative growth is 1. As to `CCC(C)C1NC(=O)C(CCNCS(=O)(=O)[O-])NC(=O)C(NC(=O)C(CCNCS(=O)(=O)[O-])NC(=O)C(NC(=O)C(CCNCS(=O)(=O)[O-])NC(=O)CCCCC(C)C)C(C)O)CCNC(=O)C(C(C)O)NC(=O)C(CCNCS(=O)(=O)[O-])NC(=O)C(CCNCS(=O)(=O)[O-])NC(=O)C(C(C)CC)NC1=O.[Na+].[Na+].[Na+].[Na+].[Na+]` (stereo not drawn), the relative growth is 0.0529 (active). Next, `C[C@H]1CN([C@@H](C)CO)C(=O)Cc2cc(NC(=O)NC3CCCCC3)ccc2O[C@H]1CN(C)Cc1ccc(Oc2ccccc2)cc1`: 1.03; `C[C@@H]1CN([C@H](C)CO)C(=O)c2cc(NC(=O)C3CCCCC3)ccc2O[C@@H](C)CCCCO[C@@H]1CN(C)S(=O)(=O)c1cccs1`: 0.933. Consider `C[C@H]1CN([C@@H](C)CO)C(=O)c2c(c3ccccc3n2C)-c2ccccc2CO[C@@H]1CN(C)S(=O)(=O)c1ccc(C(F)(F)F)cc1`, for which the relative growth was 1.

As for `CC[C@H](C)[C@H](N)C1=N[C@H](C(=O)N[C@@H](CC(C)C)C(=O)N[C@H](CCC(=O)O)C(=O)N[C@H](C(=O)N[C@H]2CCCCNC(=O)[C@H](CC(N)=O)NC(=O)[C@@H](CC(=O)O)NC(=O)[C@H](Cc3cnc[nH]3)NC(=O)[C@@H](Cc3ccccc3)NC(=O)[C@H]([C@@H](C)CC)NC(=O)[C@@H](CCCN)NC2=O)[C@@H](C)CC)CS1`, the relative growth was 0.909. The value for `C[C@H]1CCCCO[C@H](CN(C)S(=O)(=O)c2cn(C)cn2)[C@@H](C)CN([C@@H](C)CO)C(=O)c2cc(NS(=O)(=O)c3cn(C)cn3)ccc2O1` was 0.995; that for `COc1ccc(S(=O)(=O)N(C)C[C@@H]2Oc3ncc(C#Cc4ccc(F)cc4)cc3C(=O)N([C@H](C)CO)C[C@@H]2C)cc1` was 1.05.
